IMPase inh: cell-permeable inhibitors of inositol monophosphatase (IMPase) | CHO-M1 cells, IP1 accumulation, HTRF TR-FRET ratio | inhibition (IP1 accumulation), % at 46.1 µM | 120,000 tested, under 10 active; active = well fitted curve in the direction sought with a large enough effect in the signal ratio, not every such curve was filed as active; inconclusive = small, poorly fitted or top-dose-only effect, or a change in a side signal; inactive = no such curve, though single readings can be large or run the other way; the % refers to the signal ratio;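 note: cells stimulated with carbachol in lithium chloride buffer; plate controls were DMSO basal wells for no effect and reference inhibitor wells for full effect; higher means more IMPase inhibition seen as more IP1 and lower FRET ratio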
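CHO-M1, 2000 cells/well, cultured 16–30 h; cpd up to 46 uM; carbachol (50 uM solution, stimulation buffer w/ 50 mM LiCl, pH 7.4), 30 min 37C; IP-One TR-FRET, 10 min RT; Ex 320/Em 665, 620; Hill-fit AC50.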
IMPase Li cell: IMPase inhibition in cells with lithium potentiation. CHO-M1 cells, IP1 TR-FRET (IP-One), carbachol + lithium. Potency, µM (top dose mostly 59.4 µM), for inactives: at the top dose activity, negative = IMPase inhibition, most hits filed as inhibitors. actives 0.35% (n = 210,000);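 note: IP1 builds up when IMPase is blocked and the TR-FRET signal falls; potency is the fitted concentration of half-maximal effect; plate controls were basal vehicle for no effect and high inhibitor control for full effect; nearly all actives have a fitted effect of over 50% in size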
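Lithium-sensitised IP1 accumulation assay; M1-expressing CHO cells treated 30 min at 37C with compound. Competitive antibody detection by time-resolved FRET followed a 10 min room-temperature lysis step.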
12-hLO inh: inhibitors of human 12-lipoxygenase (ALOX12); AID 1452; Potency, µM (doses to about 57.1 µM), without a hit: at the highest dose activity change, negative = inhibition, most hits filed as inhibitors; purified 12-hLO, xylenol orange hydroperoxide absorbance; P18054; actives 0.12% (n = 150,000); note: potency is the fitted concentration of half-maximal effect; nearly all actives have a fitted effect of over 55% in size
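Lipoxygenase turnover measured by absorbance at 573 and 405 nm after Fe-XO development. Human 12hLO 150 nM, arachidonate 40 uM, pH 7.0 Hepes buffer with detergent; 15 min compound preincubation, 30 min reaction.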
HPGD block: HPGD (human) dehydrogenase inhibition. Potency, µM, for inactives: at the highest dose activity change, negative = inhibition, actives largely listed as inhibitors. purified HPGD, NADH fluorescence kinetic, PGE2 substrate. AID 894. actives 4.3% (n = 150,000). P15428; active = well fitted inhibition curve with a large enough effect, not every such curve was filed as active; inconclusive = small, poorly fitted or top-dose-only effect, or another doubt; inactive = no such curve, though single readings can be large or run the other way; note: potency is the fitted concentration of half-maximal effect
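20 nM HPGD preincubated 15 min at room temperature with compound in 50 mM Tris-HCl pH 8, 0.01% Tween 20. Started with 1 mM NAD+ and 30 uM prostaglandin E2; NADH fluorescence (360/450 nm) read 5 times over 30-s intervals, last minus first.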
ALDH1A1 block: blocks purified human ALDH1A1 activity. AID 1030. actives 7.3% (n = 220,000). P00352. Purified ALDH1A1, NADH fluorescence, propionaldehyde substrate. Potency, µM (doses to about 75.3 µM), for the others: top-dose activity, negative = inhibition, usual class: inhibitors; active = well fitted inhibition curve with a large enough effect, not every such curve was filed as active; inconclusive = small, poorly fitted or top-dose-only effect, or another doubt; inactive = no such curve, though single readings can be large or run the other way;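 note: potency is the fitted concentration of half-maximal effect; plate controls were no enzyme wells and a reference inhibitor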
Target sequence (P00352 whole entry, looked up): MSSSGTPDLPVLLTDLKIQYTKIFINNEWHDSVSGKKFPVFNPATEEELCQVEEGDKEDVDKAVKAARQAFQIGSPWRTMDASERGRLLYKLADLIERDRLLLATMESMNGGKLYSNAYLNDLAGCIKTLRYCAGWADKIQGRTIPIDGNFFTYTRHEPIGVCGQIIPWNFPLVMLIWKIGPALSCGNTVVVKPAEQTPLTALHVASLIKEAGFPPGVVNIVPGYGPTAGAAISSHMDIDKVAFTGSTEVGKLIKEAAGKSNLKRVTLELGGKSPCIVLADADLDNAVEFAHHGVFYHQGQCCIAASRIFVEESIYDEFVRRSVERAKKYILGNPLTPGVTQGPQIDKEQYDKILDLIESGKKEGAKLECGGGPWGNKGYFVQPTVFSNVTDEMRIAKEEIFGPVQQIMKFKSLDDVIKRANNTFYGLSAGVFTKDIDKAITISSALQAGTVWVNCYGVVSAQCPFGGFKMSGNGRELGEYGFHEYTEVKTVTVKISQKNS
NPSR antag: blocks cAMP signaling of the human neuropeptide S receptor; Q6W5P4; CHO-NPSR cells, cAMP TR-FRET, antagonist mode; Potency, µM (series often up to 38.3 µM), inactives show top-dose activity change, negative = inhibition, most hits filed as inhibitors; actives 1% (n = 220,000); note: potency is the fitted concentration of half-maximal effect; nearly all actives have a fitted effect of over 50% in size
* marks the source's active call; other numbers are inactive results; ? = inconclusive; / = no result given; ! = not active in a repeat; [ ] = another dose, or the depositor's remark. Only some compounds are listed: those with a hit (about 8.9% of all), similar ones and a draw of the others. Unless noted, calls come from the whole dose curve; as a rule, active = well fitted curve in the direction sought with a large enough effect; inconclusive = small, poorly fitted or top-dose-only effect, or another doubt; inactive = no such curve, though single readings can be large; an effect the other way counts as inactive or inconclusive. Unless noted, % is set by controls: 0 for no effect and ±100 for the full control effect.

SMILES	IMPase inh	IMPase Li cell	12-hLO inh	HPGD block	ALDH1A1 block	NPSR antag
CCCCCCSC1=C(C#N)C(c2ccc(C)o2)CC(=O)N1 (configuration not stated)	9	33%[38.3 µM]	-3%	32µM*	7.9µM*	-29%[46.1 µM]
Cc1cccc(Nc2nc(N)c([N+](=O)[O-])c(NCCO)n2)c1	/	/	/	/	-6%	8%
O=C(CSc1ccc(-c2ccco2)nn1)NCc1ccc(F)cc1	?	-25%	-2%	-14%	?	3%
COc1ccccc1N1CCN(CCCC(=O)c2ccc(F)cc2)CC1	8	23%[38.3 µM]	2%	0%	25%	0%[46.1 µM]
C/C(=N\NC(=S)NC1CCCCC1)c1ccc(O)cc1	/	0%	/	/	14µM*	-54%
O=C(C1=C(O)C(=O)N(CCCN2CCOCC2)C1c1ccccn1)c1cc2ccccc2o1 (configuration not stated)	?	11µM*	0%	-7%	?	24%[46.1 µM]
O=C(CSc1nc2c(c(=O)n1-c1ccc(F)cc1)SCC2)NCC1CCCO1 (configuration not stated)	-5	26%[38.3 µM]	5%	-2%	-4%	-9%[46.1 µM]
Cc1nn(Cc2ccccc2)c(C)c1NC(=O)CCCn1nc(C)c([N+](=O)[O-])c1C	/	8%	-3%	-13%	?	12%
CCn1c2ccccc2c2cc(/C=N/n3c(-c4cc(C)[nH]n4)n[nH]c3=S)ccc21	/	/	/	/	13µM*	29%
CC1CN(C(=O)c2cccc(C(=O)N3CC(C)OC(C)C3)c2)CC(C)O1 (configuration not stated)	-15	?	0%	-9%	9%	10%[46.1 µM]
Cc1ccc(NC(=O)COC(=O)Cn2cnc3ccccc32)cc1S(=O)(=O)N(C)C	/	-2%	5%	-2%	14µM*	13%
CCNc1ncc2nc(-c3ccc(F)cc3)c(=O)n(CCc3ccccc3)c2n1	/	5.6µM*	/	/	?	/
CCCCCOc1ccc(N2C(=O)C3C4C=CC(C3C2=O)N(C)C4=O)cc1 (configuration not stated)	34[0.0738 µM]	3%	3%	-7%	2%	2%[46.1 µM]
CSc1ccc(C(C(C(=O)c2cccs2)N2CCOCC2)N2CCOCC2)cc1 (configuration not stated)	10	3%[38.3 µM]	-8%	-20%	?	-13%[46.1 µM]
Cc1c(C(=O)O)sc2nc(CSc3nnc(-c4ccc(F)cc4)n3C)[nH]c(=O)c12	/	-7%	/	/	19µM*	12%
O=C(CSc1nc2cc(Cl)ccc2s1)N1CCCc2ccccc21	12	6%	4%	?	8.9µM*	-19%[46.1 µM]
Cc1ccc(C2OCC3(CO)COC(c4ccc(C)cc4)N23)cc1 (configuration not stated)	0	47%[38.3 µM]	?	-11%	4.5µM*	-17%[46.1 µM]
CC(C)(C)NC(=O)CSCc1c(Cl)cccc1Cl	/	0%	-1%	25µM*	5%	-4%
Cc1cccc(N=C2NN=C(c3c(C)[nH]c4ccccc34)CS2)c1	2	2%	-7%	-16%	?	-57%
CCN(CC)S(=O)(=O)c1cccc(-c2n[nH]c(=S)n2C)c1	/	-5%	/	/	1%	-4%
CCN(CC)C(=O)Cc1c(OC)ccc2cc(Br)ccc12	/	-19%	/	/	-4%	-6%
COc1ccc(-c2ccc(CCC(=O)O)n2-c2ccccc2O)cc1	2	/	/	/	/	0%
Cc1ccc(C(=O)CC2(O)C(=O)N(CN3CCOCC3)c3ccccc32)cc1 (configuration not stated)	-5	13%[38.3 µM]	-9%	-15%	14µM*	-4%[46.1 µM]
CCN1C(=O)N/C(=C/c2ccc(Sc3ccc(C)cc3)o2)C1=O	-13	30%[38.3 µM]	-7%	?	?	-3%[46.1 µM]
CCN(CC)S(=O)(=O)c1cccc(NC(=O)c2cc(-c3cccs3)nn2-c2ccccc2)c1	/	4%	0%	-20%	-7%	-10%
COc1ccc(NC(=O)N2CCC3(CC2)CCN(C(=O)c2csnn2)CC3)cc1	/	2%	2%	0%	-12%	/
O=c1/c(=C\c2cc([N+](=O)[O-])cc([N+](=O)[O-])c2O)sc2nc3ccccc3n12	/	2%	/	/	7.9µM*	-20%
COc1ccc(Cl)cc1-n1c(C)cc(C(=O)O)c1C	5	6%[38.3 µM]	-1%	13µM*	?	-2%[46.1 µM]
